In all, about 68,000 sequences were measured (“fluorescence intensity (a.u.)”: median about 9,100, highest 2% from about 16,000 on). The entries come from a sample that favours the highest values as a whole.
Target: OsWRKY34 (Oryza sativa, UniProt Q0JBA9 1-250)
Assay: protein-binding microarray (RPBM); PBS, 2% BSA, 51.3 ng/ul salmon testes DNA, 50 uM zinc acetate, 200 nM TF, 25 C, 1 h; high values mean tight binding
Settings: protein: recombinant; tags: N-terminal polyhistidine and DsRed monomer fusion (pET32a); label: CyDye5-dUTP incorporated in the synthesized complementary strand; 3' TTTTT single-stranded linker to array surface; dsDNA, one strand shown
How it was run: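 Polyhistidine-tagged DsRed fusions of transcription factors, joined at the N-terminus, were expressed in E. coli BL21-CodonPlus and isolated on Ni–NTA. They were incubated at 200 nM for 1 h at 25 °C on a custom Agilent array, double-stranded and BSA-blocked, in PBS with 2% BSA, salmon testes DNA and 50 µM zinc acetate. The binding signal is per-feature fluorescence intensity (arbitrary units) read on an Axon 4000B scanner after washing.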

OsWRKY34, sequence (Q0JBA9 entry or part of it): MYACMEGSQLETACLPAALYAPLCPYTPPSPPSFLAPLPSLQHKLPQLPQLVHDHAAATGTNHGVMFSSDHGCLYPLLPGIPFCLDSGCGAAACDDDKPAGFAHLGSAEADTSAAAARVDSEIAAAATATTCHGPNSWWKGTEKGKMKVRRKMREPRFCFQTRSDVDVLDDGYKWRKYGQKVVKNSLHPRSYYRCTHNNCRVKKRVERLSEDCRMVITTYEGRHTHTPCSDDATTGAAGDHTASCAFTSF

Sequence | binding signal
TCCTGTGCCTCTCTCATGGTGTGGGTGTCTGTGTCTTTGACGGAGTCACCTAGTGCAG | 9040 fluorescence intensity (a.u.)
ATAATCTCCACATGCATCGTCGCTGTATTTTTTGGTTTCACGGAGTCACCTAGTGCAG | 8510 fluorescence intensity (a.u.)
CACACACACAAATCCACAAGTAGACATCCTTCCATGTCTTCGGAGTCACCTAGTGCAG | 8380 fluorescence intensity (a.u.)
TTCTTGGCCCGCTAACTCATGATGGTTTTATCCAGATCGTCGGAGTCACCTAGTGCAG | 9880 fluorescence intensity (a.u.)
CTGCTGCAGTTGAGCTGTACTGTTTTGGTGGGTTGGTTTTCGGAGTCACCTAGTGCAG | 13900 fluorescence intensity (a.u.)
ATTTGATCCTCTTTTTTCAACTTTGCTTATTTGACCCTTCCGGAGTCACCTAGTGCAG | 11100 fluorescence intensity (a.u.)
GGGGTCGGGGTGGGAGAGGGAGGCTACACTACAGCAGCAGCGGAGTCACCTAGTGCAG | 11100 fluorescence intensity (a.u.)
CTGAACATGTTGTTCAGTTGGCCTCGTTTTCTCACCTTTGCGGAGTCACCTAGTGCAG | 9320 fluorescence intensity (a.u.)
CTTTTCTCCTTCGGCTATAGTGTCACTGTCCTCGCCTTCTCGGAGTCACCTAGTGCAG | 15700 fluorescence intensity (a.u.)
GTCCTTTCAGTGTTGCGCTTTTGCTTATTGTAGTTATTGGCGGAGTCACCTAGTGCAG | 16300 fluorescence intensity (a.u.)
ATCCTGGACTATGGCTTTCTCTCGTAGCACGATTTTTCTTCGGAGTCACCTAGTGCAG | 10600 fluorescence intensity (a.u.)
GATTTTGACTTTTTACTTGCACTGTTTGACCATTCATATTCGGAGTCACCTAGTGCAG | 16300 fluorescence intensity (a.u.)
ACTCCCTCCTTCCCTAAATGTTTGACACCGTTGACTTTTTCGGAGTCACCTAGTGCAG | 19600 fluorescence intensity (a.u.)
TGTGCCGTGACTCGATGTGCTCCTCCATCTCTTGCTGCAACGGAGTCACCTAGTGCAG | 8170 fluorescence intensity (a.u.)
CCCATTATTTTTTATACCTTTATTTATCTTCTGTGTTTTTCGGAGTCACCTAGTGCAG | 13500 fluorescence intensity (a.u.)
TGAGGTGAGGGCAGGGGCAGGGGCAGGGCGGACTGGCCAACGGAGTCACCTAGTGCAG | 8680 fluorescence intensity (a.u.)
AGATTTTTTTGAACTTTCTGTCTGGGTCGGCTGTTTGTGTCGGAGTCACCTAGTGCAG | 10500 fluorescence intensity (a.u.)
GCCAAGACGCCCAAAGCACACACTCTCTCTCGCTGTCTTTCGGAGTCACCTAGTGCAG | 8490 fluorescence intensity (a.u.)
TCAATTTTCTTGTTGACTCGGTGTTTTTGACTGTGGTCAACGGAGTCACCTAGTGCAG | 10900 fluorescence intensity (a.u.)
CAGATTGTTTTCCATGATTCTTAGCCTCTCTGATGTTTGACGGAGTCACCTAGTGCAG | 9640 fluorescence intensity (a.u.)
CCTGTAATACTCTCTCCGTCTATAAATATTTGACGCCGTTCGGAGTCACCTAGTGCAG | 8560 fluorescence intensity (a.u.)

Sequence | binding signal
TGTACGTGACCAGTAACGCGTTGACCTTTTCTTTGTTGAACGGAGTCACCTAGTGCAG | 17000 fluorescence intensity (a.u.)
GGCCACGCCCGCCTCCGCGATCGTCCTCGCCGGCGACTGCCGGAGTCACCTAGTGCAG | 8410 fluorescence intensity (a.u.)
TTCGTCTCCGTTTCGTCTTCTTCTTCTTCTTCTTCTTCGGCGGAGTCACCTAGTGCAG | 8790 fluorescence intensity (a.u.)
ATATACTACCTCCATATTTTAATGTATGACGCCGTTGACTCGGAGTCACCTAGTGCAG | 8860 fluorescence intensity (a.u.)
ATTTGCACCTGTTGAATGGGCATGTCTTGTGTGTGTTTCTCGGAGTCACCTAGTGCAG | 8400 fluorescence intensity (a.u.)
CTTTTTTGGGTGATTTTTTTTCACTTGGGGTGGGTGATAACGGAGTCACCTAGTGCAG | 21800 fluorescence intensity (a.u.)
ATTCGTTTCGTATTTATGCCCGATATTATCCGTGCTTCTACGGAGTCACCTAGTGCAG | 9200 fluorescence intensity (a.u.)
TAATGTATGACGCCGTTGACTTTTTGATTAACGTTTGACCCGGAGTCACCTAGTGCAG | 34800 fluorescence intensity (a.u.)
GCGGCTTCTTCTCGGGGTGGATTTGGTGGTGGTTTTTTTTCGGAGTCACCTAGTGCAG | 21500 fluorescence intensity (a.u.)
TTTTTGGGTGGGAGTTGTATTTTTTTAACATGTGGGAAAACGGAGTCACCTAGTGCAG | 21300 fluorescence intensity (a.u.)
GTGGATTTTTTTTTTCTTTTCTTTTTTCGTTGTTATTTGTCGGAGTCACCTAGTGCAG | 10600 fluorescence intensity (a.u.)
GGAGTGTTTCTGTTGTTGCATGTGATGAGTGCATTATCATCGGAGTCACCTAGTGCAG | 11000 fluorescence intensity (a.u.)
GTGGTTTCATCTATTTTGTGTTGTTTACTCGTATCTGTTACGGAGTCACCTAGTGCAG | 10600 fluorescence intensity (a.u.)
ACTGAGTATTATTATATCCTAACTAAGTTATCGTACATTCCGGAGTCACCTAGTGCAG | 8060 fluorescence intensity (a.u.)
CACATCAAATTTATTTTCTCCCAAAATGAGGCGCGCAACACGGAGTCACCTAGTGCAG | 8670 fluorescence intensity (a.u.)
TAAATGTTTAACGTCGTTGACTTTTTTAAACATGTATGACCGGAGTCACCTAGTGCAG | 19200 fluorescence intensity (a.u.)
TTTTCTTTGCTTTTCGGTTTCGTTCTCCGTTTTGGTTTTTCGGAGTCACCTAGTGCAG | 12400 fluorescence intensity (a.u.)
ATACCCGTCTTTTCCTTCCCTTTCATCAATTGCCTCTTGTCGGAGTCACCTAGTGCAG | 11500 fluorescence intensity (a.u.)
GTCGGGCGGGAGCGGTGCAGGGTGGAGGAGGTGGGCGGGGCGGAGTCACCTAGTGCAG | 22900 fluorescence intensity (a.u.)
GCCAACCGCATGCCGTCCCCGATGCCGCCCGCCGTCAACCCGGAGTCACCTAGTGCAG | 8290 fluorescence intensity (a.u.)
AGAGCGGGTGGGAGGCGAAGTAGACAGGGGCGGGGCGCATCGGAGTCACCTAGTGCAG | 15700 fluorescence intensity (a.u.)

Sequence | binding signal
TGGGGATGGGGAATTGACCTGGGTAGGGGTGGTAATTGGGCGGAGTCACCTAGTGCAG | 16000 fluorescence intensity (a.u.)
GATCCAAGAGTGGAGAAGGAGAGGGGTGGGGAGCCGGCGACGGAGTCACCTAGTGCAG | 9460 fluorescence intensity (a.u.)
CTGTAGAGAAATACTACACTACTGTACACTACATTCCTGCCGGAGTCACCTAGTGCAG | 8350 fluorescence intensity (a.u.)
GACTGAGCTTTGTGGGTGGGTTGGTTGGTTGGTTATACAACGGAGTCACCTAGTGCAG | 30500 fluorescence intensity (a.u.)
TTTTTCTCCCCAGATTGCTGTGCACGGATTTGCCGTAAGACGGAGTCACCTAGTGCAG | 8360 fluorescence intensity (a.u.)
GCTGTTTGACTTTTTCTTAATTAAGCTTCTTTATGTTTGACGGAGTCACCTAGTGCAG | 19700 fluorescence intensity (a.u.)
CTTAGTTCTCCGCGCTATTCACTTCTGCGCCGTCGCTTTTCGGAGTCACCTAGTGCAG | 8640 fluorescence intensity (a.u.)
CCGCCGCCGCCTCCTGCTCCTTCGACCTGCCCCGGCCCCGCGGAGTCACCTAGTGCAG | 8870 fluorescence intensity (a.u.)
GAGGGCAAGGGCGGCGGGTCTAACACAACACAATAAGAGTCGGAGTCACCTAGTGCAG | 9470 fluorescence intensity (a.u.)
ATCATCACTCCATTGCCGCTGTATTTGTTGTCATCGTTTTCGGAGTCACCTAGTGCAG | 11200 fluorescence intensity (a.u.)
ATGGTCAAACATGTGAGAAAAAGTCAACGGCGTCATCTATCGGAGTCACCTAGTGCAG | 19600 fluorescence intensity (a.u.)
CTGATGTCTGAACGACTGTACCCGACGTTGTTGATTGCTTCGGAGTCACCTAGTGCAG | 9820 fluorescence intensity (a.u.)
GGGTCTAACTCTAAGAGTATTGGGTACCCCTTATCGTTAACGGAGTCACCTAGTGCAG | 8360 fluorescence intensity (a.u.)
ATTTTGACTTTTTCTTGTACTGTTTGACCATTCATCTTATCGGAGTCACCTAGTGCAG | 16200 fluorescence intensity (a.u.)
CCCGCTTCTTCCCCGCTGCTTGAATCAGTCGTATCCTCACCGGAGTCACCTAGTGCAG | 11400 fluorescence intensity (a.u.)
CCGACGCCTACTACTTCGCCCACTAGCCACGCGTGCTGCCCGGAGTCACCTAGTGCAG | 9050 fluorescence intensity (a.u.)
TTCACTTTCACCTCGCCGTCTTGGTTGTCTTGCCGTCTTTCGGAGTCACCTAGTGCAG | 20200 fluorescence intensity (a.u.)
ATGTTTTTATGCTGCATTCCCCATGTGTGTTTCCTTCTAACGGAGTCACCTAGTGCAG | 19600 fluorescence intensity (a.u.)
CCATTTAGATTGGTGCCATTTTAAACTATATCTTTTTCTTCGGAGTCACCTAGTGCAG | 8220 fluorescence intensity (a.u.)
CTCTTAGCAATGCTGACTGGTCCGATCAAAGTCAACGGTTCGGAGTCACCTAGTGCAG | 8730 fluorescence intensity (a.u.)
CCTCTTAACTCTTTCCCATTCCCAAATGCGCCACTGTCTCCGGAGTCACCTAGTGCAG | 9190 fluorescence intensity (a.u.)

Sequence | binding signal
TGCACACATGCACACACGCGCGCGCTGCTGCTGCTGCTGACGGAGTCACCTAGTGCAG | 8160 fluorescence intensity (a.u.)
GCGGTGGCGGTTGGGGTGGCGAGTGGGGAGGAGGAGGCGGCGGAGTCACCTAGTGCAG | 18900 fluorescence intensity (a.u.)
TCTCTTTCTTTCCTTAACTCTCTTTCTCTACTCTCCACTCCGGAGTCACCTAGTGCAG | 9580 fluorescence intensity (a.u.)
CGTTGACTTTTTTAAATATGTTTGACCGTTTATGTTATTTCGGAGTCACCTAGTGCAG | 44100 fluorescence intensity (a.u.)
TCGTCTCCGGCCTTTTCTTGCTCTCCTCGTCTTCTTCCTCCGGAGTCACCTAGTGCAG | 13200 fluorescence intensity (a.u.)
AAAATGTTGTTTTTTTCTTCACTTTTGTTTTCCTTTTTTTCGGAGTCACCTAGTGCAG | 9300 fluorescence intensity (a.u.)
TTTTCTTCTTTCTTTCTCTCTGTCTTGTTCAATTTTTTCTCGGAGTCACCTAGTGCAG | 11800 fluorescence intensity (a.u.)
TGGTGGGTGCATTGTTGTTCACATTCCGGATCCCTGCATCCGGAGTCACCTAGTGCAG | 9220 fluorescence intensity (a.u.)
GGCGGAGGGAGGGAGGGGAAGTCGGTGGTGAGGTGGCGTGCGGAGTCACCTAGTGCAG | 12900 fluorescence intensity (a.u.)
TTTCTTCGTCCTCTTGGTTTCCCTTTCAATTCATTCATTTCGGAGTCACCTAGTGCAG | 8460 fluorescence intensity (a.u.)
TTAAGGGCATGTTTAGTTCTCAAACAAAATTTTCTAGCTGCGGAGTCACCTAGTGCAG | 8270 fluorescence intensity (a.u.)
GGGAGGGCAACTGAAGAGGAGTGGCGAGGGAGGGCTTTTGCGGAGTCACCTAGTGCAG | 12200 fluorescence intensity (a.u.)
GTCGTCGTCTTCGTCTCGAGTTCTTGGTTGGTTGGATCTACGGAGTCACCTAGTGCAG | 19400 fluorescence intensity (a.u.)
CTGGCCGCCATCTCCGCCAATCTCGCTGAATCGGACGCCACGGAGTCACCTAGTGCAG | 8460 fluorescence intensity (a.u.)
TTTTGAGTTTTTGTGTGAACTGTTTGACCACTCGTCTTATCGGAGTCACCTAGTGCAG | 8250 fluorescence intensity (a.u.)
TATCCGGTTTTCTGGTTGAGGGGTATGAATTAGATTCGACCGGAGTCACCTAGTGCAG | 10200 fluorescence intensity (a.u.)
GCGGGACTTGCAGATCCGAGCGGGCGGGGCGGGGCGGGTTCGGAGTCACCTAGTGCAG | 22000 fluorescence intensity (a.u.)
ATCTGTACAGTTTGTGACTAATTTGCAAGACGAATCTTTTCGGAGTCACCTAGTGCAG | 11500 fluorescence intensity (a.u.)
TCCTCTTCTGTTTTTCTGTTTTTTTTCGTTTCTCTTCCCTCGGAGTCACCTAGTGCAG | 13300 fluorescence intensity (a.u.)
CGTCCTTATATAATTGTTTTACTTGGTGATTTCATCTGGTCGGAGTCACCTAGTGCAG | 64500 fluorescence intensity (a.u.)
CCCCGTCGTTGTCGCCACCTACTTCTACCTGCGCGGATTCCGGAGTCACCTAGTGCAG | 10800 fluorescence intensity (a.u.)
